# In PubChem BioAssay (EPA / NIEHS):
# Activity calls are given as the source filed them. How the source made its calls: active means hit-call score of the fitted dose curve at least 0.9, where 1 is the maximum; inactive means score below 0.9.
# Test system: not listed separately
# Assay: ATG_M_06_CIS: Attagene CIS-FACTORIAL HepG2 Assay for M06 Transcription Factor (Internal Marker) (AID 2282950)
# Settings: HepG2 Attagene CIS-FACTORIAL M06 internal marker reporter; actives raise or lower the signal
# Method in brief: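 Fluorescence-labelled RT-PCR products from cis-promoter reporter units, cut with HpaI and resolved by capillary electrophoresis, give the signal. Cells are human HepG2, dosed for 24 h. Serves as background control, fitted relative to DMSO.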
row,Compound,outcome
1,COc1cc(-c2nc(NC(=O)c3cc4cc(C)cc(C)c4n3CC(=O)O)sc2CCC2CCCCC2)c(OC)cc1Cl,inactive
2,CCCCCCCCCCCC(=O)OC,inactive
3,COCCOCCOC,inactive
4,CCCCCCCCCCO,inactive
5,CCOC(=O)C(C)(C)Oc1ccc(Cl)cc1,inactive
6,CC(CO)OC(C)CO (centres undefined) (tested in a mixture with another compound),inactive
7,CCc1c(C(=O)NN2CCCCC2)nn(-c2ccc(Cl)cc2Cl)c1-c1ccc(Br)cc1,inactive
8,CNC(=O)[C@H]1O[C@@H](n2cnc3c(NCc4cc(Cl)ccc4OCc4cc(C)no4)ncnc32)[C@H](O)[C@@H]1N,inactive
9,C[Si]1(C)O[Si](C)(C)O[Si](C)(C)O[Si](C)(C)O1,inactive
10,CCCCc1ccc2c(n1)[C@@H](c1ccc(OC)cc1C[C@H](C)C(=O)O)[C@H](C(=O)O)[C@H]2c1ccc2c(c1)OCO2,inactive
11,O=C(O)CCCCC(=O)O,inactive
12,CCCCN(CCCC)CCCC,inactive
13,CN[C@H]1CC[C@@H](c2ccc(Cl)c(Cl)c2)c2ccc(S(N)(=O)=O)cc21,inactive
14,Cc1cc(=O)[nH]c(=S)[nH]1,inactive
15,Cc1nc(-c2ccc3c(c2)CCN(CCC2CCC(NC(=O)/C=C/c4ccc(F)cc4)CC2)CC3)no1 (centres undefined),inactive
16,Cc1ccc(Cl)cc1,inactive
17,NC(=O)Cn1c(=O)cc(CCN2CCN(c3nccc4sccc34)CC2)c2ccc(F)cc21,inactive
18,Cc1ccccc1Cl,inactive
19,COc1cc(/C=C/C(=O)CC(=O)/C=C/c2ccc(O)c(OC)c2)ccc1O,inactive
20,Nc1nc(N)c2nc(CNc3ccc(C(=O)N[C@@H](CCC(=O)O)C(=O)O)cc3)cnc2n1,inactive
21,COc1cc(S(=O)(=O)O)c(C)cc1N=Nc1c(O)ccc2cc(S(=O)(=O)O)ccc12,inactive
22,CN1CCN(Cc2cc(-c3ccc4[nH]c(=O)oc4c3)co2)[C@@H](c2ccc(F)cc2)C1,inactive
23,FC(F)(F)C(F)(F)C(F)(F)C(F)(F)C(F)(F)C(F)(F)CCI,inactive
24,Cc1nc(C)nc(N2C[C@@H](C)N(c3ccnc([C@@H](C)O)n3)[C@@H](C)C2)n1,inactive
25,NS(=O)(=O)c1cc2c(cc1Cl)NCNS2(=O)=O,inactive
26,Cc1c(C(=O)O)c(O)cc2c1C(=O)c1c(O)c([C@@H]3O[C@H](CO)[C@@H](O)[C@H](O)[C@H]3O)c(O)c(O)c1C2=O,inactive
27,Cc1cc(NC(=O)C(=O)O)cc(C)c1Oc1ccc(O)c2c1CCC2,inactive
28,O=C(O)Cc1ccccc1Nc1c(Cl)cccc1Cl,inactive
29,O=c1[nH]cc(F)c(=O)[nH]1,inactive

# Target: Hypoxia-inducible factor 1-alpha (Homo sapiens) (UniProt Q16665)
# Assay: ATG_HIF1a_CIS: Attagene CIS-FACTORIAL HepG2 Assay for human Hypoxia Inducible Factor 1 (HIF1A) (AID 2282951)
# Settings: HepG2 Attagene cis-factorial HIF1a reporter transcription; actives raise or lower the signal
# Method in brief: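 After 24 h chemical exposure of reporter-transfected HepG2 cells, reporter cDNA was PCR-amplified, labelled by 6-FAM primer extension (2 min 95 C, 20 s 68 C, 10 min 72 C), HpaI-cut (2 h, 37 C) and analysed by CE.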
# Hypoxia-inducible factor 1-alpha (Homo sapiens), sequence (Q16665 whole entry, looked up): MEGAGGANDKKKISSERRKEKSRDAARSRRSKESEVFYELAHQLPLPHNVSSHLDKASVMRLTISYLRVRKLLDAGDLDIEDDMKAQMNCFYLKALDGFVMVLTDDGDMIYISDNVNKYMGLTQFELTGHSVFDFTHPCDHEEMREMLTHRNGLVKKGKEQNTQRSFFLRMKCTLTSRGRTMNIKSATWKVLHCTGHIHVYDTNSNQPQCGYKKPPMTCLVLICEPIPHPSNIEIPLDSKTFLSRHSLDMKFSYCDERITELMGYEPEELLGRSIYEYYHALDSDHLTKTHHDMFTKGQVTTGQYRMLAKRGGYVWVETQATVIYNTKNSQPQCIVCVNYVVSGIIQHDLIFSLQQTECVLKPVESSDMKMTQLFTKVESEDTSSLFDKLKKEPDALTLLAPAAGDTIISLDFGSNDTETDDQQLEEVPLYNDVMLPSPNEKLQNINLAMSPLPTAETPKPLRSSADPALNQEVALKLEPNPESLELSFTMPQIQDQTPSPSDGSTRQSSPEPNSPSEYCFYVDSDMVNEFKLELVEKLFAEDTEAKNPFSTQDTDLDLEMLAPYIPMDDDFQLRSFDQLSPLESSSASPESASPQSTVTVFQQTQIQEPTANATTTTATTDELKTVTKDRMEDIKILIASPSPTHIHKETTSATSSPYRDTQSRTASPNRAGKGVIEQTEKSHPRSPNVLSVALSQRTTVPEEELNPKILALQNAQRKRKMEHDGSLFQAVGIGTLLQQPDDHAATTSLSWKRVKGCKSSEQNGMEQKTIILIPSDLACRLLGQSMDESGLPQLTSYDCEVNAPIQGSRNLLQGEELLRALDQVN
Compound,outcome,AC50
COc1cc(-c2nc(NC(=O)c3cc4cc(C)cc(C)c4n3CC(=O)O)sc2CCC2CCCCC2)c(OC)cc1Cl,inactive,–
CCCCCCCCCCCC(=O)OC,inactive,–
COCCOCCOC,inactive,–
CCCCCCCCCCO,inactive,–
CC(CO)OC(C)CO (centres undefined) (tested in a mixture with another compound),–,4.72 µM (active)
CCc1c(C(=O)NN2CCCCC2)nn(-c2ccc(Cl)cc2Cl)c1-c1ccc(Br)cc1,–,0.387 µM (active)
CNC(=O)[C@H]1O[C@@H](n2cnc3c(NCc4cc(Cl)ccc4OCc4cc(C)no4)ncnc32)[C@H](O)[C@@H]1N,inactive,–
C[Si]1(C)O[Si](C)(C)O[Si](C)(C)O[Si](C)(C)O1,inactive,–
CCCCc1ccc2c(n1)[C@@H](c1ccc(OC)cc1C[C@H](C)C(=O)O)[C@H](C(=O)O)[C@H]2c1ccc2c(c1)OCO2,inactive,–
O=C(O)CCCCC(=O)O,inactive,–
CCCCN(CCCC)CCCC,inactive,–
CN[C@H]1CC[C@@H](c2ccc(Cl)c(Cl)c2)c2ccc(S(N)(=O)=O)cc21,inactive,–
Cc1cc(=O)[nH]c(=S)[nH]1,inactive,–
Cc1nc(-c2ccc3c(c2)CCN(CCC2CCC(NC(=O)/C=C/c4ccc(F)cc4)CC2)CC3)no1 (centres undefined),inactive,–
Cc1ccc(Cl)cc1,–,57.2 µM (active)
NC(=O)Cn1c(=O)cc(CCN2CCN(c3nccc4sccc34)CC2)c2ccc(F)cc21,–,61.4 µM (active)
Cc1ccccc1Cl,inactive,–
COc1cc(/C=C/C(=O)CC(=O)/C=C/c2ccc(O)c(OC)c2)ccc1O,inactive,–
COc1cc(S(=O)(=O)O)c(C)cc1N=Nc1c(O)ccc2cc(S(=O)(=O)O)ccc12,–,5.78 µM (active)
CN1CCN(Cc2cc(-c3ccc4[nH]c(=O)oc4c3)co2)[C@@H](c2ccc(F)cc2)C1,–,6.55 µM (active)
FC(F)(F)C(F)(F)C(F)(F)C(F)(F)C(F)(F)C(F)(F)CCI,inactive,–
Cc1nc(C)nc(N2C[C@@H](C)N(c3ccnc([C@@H](C)O)n3)[C@@H](C)C2)n1,inactive,–
Cc1c(C(=O)O)c(O)cc2c1C(=O)c1c(O)c([C@@H]3O[C@H](CO)[C@@H](O)[C@H](O)[C@H]3O)c(O)c(O)c1C2=O,inactive,–
Cc1cc(NC(=O)C(=O)O)cc(C)c1Oc1ccc(O)c2c1CCC2,inactive,–
O=C(O)Cc1ccccc1Nc1c(Cl)cccc1Cl,inactive,–
